Results: PubChem BioAssay AID488969 (Vanderbilt High Throughput Screening Facility, 2010)
The full ranking holds about 110,000 compounds; the median of “z-score” is about -0.1, and the highest 2% start at about 2. What follows is part of a selection rich in the highest values, with near analogues and random picks from the rest. The source made the active and inactive calls.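 The calls were made as follows: active = z-score in the third read window above 3 or below -3; inactive = the rest.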

These compounds were tested against Metabotropic glutamate receptor 8 (Rattus norvegicus) (UniProt P70579) (assay: rat mGluR8 modulators via GIRK flux, primary screen, cell-based, thallium flux, HTS (AID 488969)). Details: HEK293 rat mGluR8, GIRK (G protein-gated inwardly rectifying potassium channel) thallium flux, FluoZin2; at 10 µM; stronger effect = higher value; submaximal glutamate (EC20) added with thallium.
Metabotropic glutamate receptor 8 (Rattus norvegicus), sequence (P70579 whole entry, looked up): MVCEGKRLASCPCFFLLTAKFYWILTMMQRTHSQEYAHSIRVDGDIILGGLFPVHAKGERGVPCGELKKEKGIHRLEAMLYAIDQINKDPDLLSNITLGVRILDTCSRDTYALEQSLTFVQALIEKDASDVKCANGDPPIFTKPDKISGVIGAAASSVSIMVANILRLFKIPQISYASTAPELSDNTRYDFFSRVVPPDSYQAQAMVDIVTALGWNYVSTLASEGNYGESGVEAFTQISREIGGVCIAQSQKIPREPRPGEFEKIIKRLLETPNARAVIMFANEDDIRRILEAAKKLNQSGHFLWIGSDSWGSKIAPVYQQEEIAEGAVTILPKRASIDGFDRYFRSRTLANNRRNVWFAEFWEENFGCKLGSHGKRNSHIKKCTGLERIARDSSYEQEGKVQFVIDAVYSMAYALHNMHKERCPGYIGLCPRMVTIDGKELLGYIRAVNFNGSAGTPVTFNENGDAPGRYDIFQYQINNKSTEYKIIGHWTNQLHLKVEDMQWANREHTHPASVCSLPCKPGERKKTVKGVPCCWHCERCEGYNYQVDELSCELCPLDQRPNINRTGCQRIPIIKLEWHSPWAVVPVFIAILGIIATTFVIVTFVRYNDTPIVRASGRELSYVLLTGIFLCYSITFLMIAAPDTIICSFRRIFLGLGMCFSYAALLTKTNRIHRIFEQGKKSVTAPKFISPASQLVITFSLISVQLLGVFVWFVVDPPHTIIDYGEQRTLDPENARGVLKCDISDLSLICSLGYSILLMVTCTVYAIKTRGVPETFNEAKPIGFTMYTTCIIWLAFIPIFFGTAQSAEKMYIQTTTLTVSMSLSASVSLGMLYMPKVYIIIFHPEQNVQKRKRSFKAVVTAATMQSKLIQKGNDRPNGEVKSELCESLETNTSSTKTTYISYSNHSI
In the case of `Cc1ccc(C(=O)NC(=S)Nc2ccccc2C(F)(F)F)c(C)c1`, the z-score is reported as 0.996. `O=C(NCCCCNC(=O)c1cccnc1)c1cccnc1` was tested, and the z-score was 8.98 (active). For `CN(C)CCNc1nc2c(c(=O)[nH]c(=O)n2C)n1CCCc1ccccc1`, the z-score was 3.35 (active). In the case of `O=C(CSc1nc(O)cc(=O)[nH]1)N1CCCc2ccccc21`, the z-score is reported as -0.65. `C/C(=N\NC(=O)c1ccc(Cl)cc1)c1ccc(Br)s1` was tested, and the z-score was 8.88 (active). `O/N=C/c1cc(Cl)ccc1OCc1ccccc1Cl` gave a z-score of -0.352. `O=C(COC(=O)Cn1cnc2ccccc2c1=O)Nc1ccccc1Sc1ccc(Cl)cc1` showed a z-score of 0.148. Work on `CCOC(=O)CSc1nc2cc(C(=O)NCc3ccco3)ccc2c(=O)n1C1CCCCC1` yielded a z-score of 0.724. Compound `COn1c2c(c3c4no[n+]([O-])c4ccc31)CCCC2` has a z-score of -0.414. For `CCOC(=O)c1c(NC(=O)C2C3CCC(O3)C2C(=O)O)sc(C)c1-c1ccc(C)cc1` (stereo not drawn), the z-score was -0.26. `CCN1C(=O)/C(=C2/Sc3ccc(OC)cc3N2C)SC1=Nc1ccc(C(C)=O)cc1` showed a z-score of -0.0997. Work on `CN(C)CCCNc1ncnc2c1cnn2-c1ccccc1` yielded a z-score of 0.0262. With `CCOC(=O)c1c(-c2ccccc2)oc2ccc(OC)cc12` the z-score was 0.0333. In the case of `CSc1nc(-c2ccccc2)nc(SC)c1C(C)=O`, the z-score is reported as -0.493. `Cc1cccc(-n2c(C)n[nH]c2=S)c1` showed a z-score of -0.139. For `COc1ccc(Nc2nc(N)nc(CSc3nnc(N)s3)n2)cc1`, the z-score was -0.571. Compound `Cc1ccc(S(=O)(=O)CC(=O)Nc2nc(-c3ccccc3)cs2)cc1` has a z-score of 1.27. For `CSc1ccc(/C=c2\s/c(=C\C(=O)C(C)(C)C)n(CC(=O)NCCC3=CCCCC3)c2=O)cc1`, the z-score was -0.0802. With `CCOC(=O)CN1C(c2ccccc2O)Nc2ccc(Br)cc2C1c1ccccc1` (stereo not drawn) the z-score was -0.45. `O=C(NC(=S)Nc1ccccn1)c1cc(-c2ccccc2)nc2ccccc12` was tested, and the z-score was 3.22 (active). `CCOC(=O)c1c(C)nc2sc(C(N)=O)c(N)c2c1-c1ccccc1` gave a z-score of -1.25. For `O=C1CCC2CCCCC2(O)O1` (stereo not drawn), the z-score was -0.0285. For `CC(=O)Nc1ccc2nc(C)n(Cc3ccc(Cl)cc3)c(=O)c2c1`, the z-score was -0.376. With `COc1cccc(-c2nnc(NC(=O)C3CCCCC3)o2)c1` the z-score was -0.375. In the case of `CCN1C(=O)/C(=C\N2CCCc3ccccc32)SC1=S`, the z-score is reported as -0.289. With `CCC(c1nnnn1C(C)(C)C)N(Cc1ccco1)Cc1cc2cccc(C)c2[nH]c1=O` (stereo not drawn) the z-score was 0.737. `COc1ccc(N=Cc2cc3c(cc2O)OC(N)=C(C#N)C3c2ccccc2)cc1` (stereo not drawn) gave a z-score of -1.18. Work on `O=C(CCSc1ccc(Cl)cc1)NC1CCCCC1` yielded a z-score of -0.109. `CCCCC(=O)Nc1nc2ccc3nc(C)sc3c2s1` gave a z-score of -0.125. With `CC1CC(C)(C)CC2(C1)NC(=O)N(CC(=O)NCC(c1ccco1)N1CCCCC1)C2=O` (stereo not drawn) the z-score was 0.771. In the case of `O=C1c2ccccc2CC1(Cc1ccccc1)Cc1ccccc1`, the z-score is reported as -0.201. `CN(Cc1cccs1)C(=O)CCc1ccc(S(=O)(=O)N2CCOCC2)cc1` showed a z-score of 0.00198. Work on `COc1cc(OC)nc(NC(=O)CSc2nnc(-c3ccccc3)n2C2CCCCC2)n1` yielded a z-score of -0.277. In the case of `Cc1ccc(OCC(=O)NNC(=O)C(C)Sc2ncnc3sc(C)c(C)c23)cc1` (stereo not drawn), the z-score is reported as 7.7 (active). In the case of `CCCCNC(=O)/C=C/c1cccs1`, the z-score is reported as -0.364. With `CCN(CC)CCC(=O)Nc1ccc2c(c1)N(C(=O)CN(CC)CC)c1ccccc1CC2` the z-score was -0.214. For `C=CCN1C(=O)/C(=C2/Sc3ccccc3N2C)SC1=Nc1c(C)n[nH]c1C`, the z-score was 3.97 (active). Compound `CCn1c(SCC(=O)N2CCC(C(N)=O)(N3CCCCC3)CC2)nnc1-c1ccccc1` has a z-score of 2.65. `C/C(=N/NC(=O)Cc1cccc2ccccc12)c1cccs1` showed a z-score of -0.221. For `CC1(C)Cc2c(sc3[nH]c(=S)n(Cc4ccco4)c(=O)c23)CO1`, the z-score was 8.31 (active). Work on `Cc1ccc(-c2ccc(/C=C/C(=O)c3ccccc3)o2)cc1` yielded a z-score of -0.233. In the case of `CCOC(=O)N1CCC(N(C(=O)Nc2ccc(Cl)c(Cl)c2)C(C)CC)CC1` (stereo not drawn), the z-score is reported as -0.099. With `Nc1[nH]c(=S)[nH]c(=O)c1-c1ccccc1` the z-score was 2.2. `CC(=O)Nc1nonc1-c1nc2ccccc2n1N(C(C)=O)C(C)=O` showed a z-score of -2.35. With `CCNC(=S)Nc1cc(Cl)ccc1Oc1ccccc1` the z-score was 0.269. `Cc1cccc(C(=O)Nc2nnc(-c3ccco3)o2)c1` gave a z-score of 0.11. With `COc1ccc(-c2nc(C)ncc2-c2csc(C)n2)c(O)c1` the z-score was -0.348. `Cc1ccc(NC(=O)CCC(=O)NNC(=O)COc2ccccc2)c(C)c1` gave a z-score of -0.385. `COc1ccc2c(c1OC)C(=O)N1N=C(c3ccc(Br)cc3)CC21` (stereo not drawn) gave a z-score of -1.04. With `N#Cc1ccc(-n2c(-c3ccccc3)nnc2-c2ccccc2)cc1C#N` the z-score was 0.19. `Cc1ccccc1OCC(=O)NC(=S)Nc1ccc2c3c(cccc13)CC2` was tested, and the z-score was 0.22. In the case of `CCCCNC(=O)c1ccccc1C(=O)NCCCC`, the z-score is reported as 0.0704. `O=C(Oc1ccc(Br)cc1C(=S)N1CCCCC1)c1cc([N+](=O)[O-])cc([N+](=O)[O-])c1` showed a z-score of 0.762. In the case of `C/C(=N\NC(=O)C(=O)Nc1cccc(C(F)(F)F)c1)c1ccc(Cl)s1`, the z-score is reported as 0.376. For `CCCCNC(=S)NCCN1CCCCC1`, the z-score was 0.407. `Cc1cc(N2CCOCC2)nc2ccc(NC(=O)CCC(=O)N3CCCCC3)cc12` showed a z-score of -0.00221. Compound `O=c1[nH]cnc2c1sc1nc(-c3ccccc3)c3c(c12)CCCC3` has a z-score of 0.204. `O=C(CSc1ncnc2sc3c(c12)CCCC3)N1CCC(c2noc3ccc(F)cc23)CC1` showed a z-score of 0.658. `O=C(Cn1ccc2ccccc2c1=O)N1CCN(Cc2ccc3c(c2)OCO3)CC1` was tested, and the z-score was 0.477. `COc1cnc(-c2ccccc2)nc1Oc1cccc(C)c1C` was tested, and the z-score was -0.012. `CCc1cccc(NC(=O)CCSCCC(=O)Nc2cccc(CC)c2)c1` was tested, and the z-score was 3.02 (active). `O=C(CCc1nc(-c2ccccc2F)no1)NC1CCN(Cc2ccccc2)CC1` was tested, and the z-score was 0.608. Compound `Cc1noc(C)c1S(=O)(=O)N1CCC(C(=O)N(C)Cc2ccccc2)CC1` has a z-score of -0.182. `CC(=O)c1ccc(OC(=O)N(c2ccccc2)c2ccccc2)cc1` gave a z-score of 2.99. With `S=c1[nH]nc(Cc2sc(-c3ccccc3)nc2-c2ccccc2)o1` the z-score was 0.186. In the case of `O=C(O)c1cccc(-n2cnnn2)c1`, the z-score is reported as -0.667. With `Cc1ccc(-n2nc(CN3CCOCC3)c(-c3ccccc3)c2N)c(C)c1` the z-score was -0.0359. With `CCCCOC(=O)c1ccc(NC(=O)c2cnc3n(c2=O)CCS3)cc1` the z-score was 0.203. In the case of `Cc1noc(C(=O)NCc2ccccc2)c1Cl`, the z-score is reported as -0.324. `COc1ccc(-c2noc(-c3cc(Cl)ccc3Cl)n2)cc1OC` was tested, and the z-score was 3.41 (active). With `Cc1ccc(NC(=O)c2cc(NC(=O)CCC(=O)O)ccc2N2CCCCC2)cc1` the z-score was 4.06 (active). Compound `CCn1c(C)cc(/C=C2/SC(=S)NC2=O)c1C` has a z-score of 0.271. With `CCOC(=O)Cc1csc(NC(=O)Nc2ccccc2)n1` the z-score was 3.05 (active). Compound `CN(Cc1ccccc1)C(=O)CCn1c(=O)oc2ccccc21` has a z-score of 2.02. In the case of `CCN1CCCC1CNC(=O)C1CCN(Cc2nc(-c3cccc(Br)c3)oc2C)CC1` (stereo not drawn), the z-score is reported as 4.3 (active). Compound `CCOc1ccc(-n2c(C)nc3cc(C(=O)NCc4ccco4)ccc32)cc1` has a z-score of 0.364. `Clc1ccc(-c2cc(-c3nnc4n3CCCCC4)c3ccccc3n2)cc1` showed a z-score of 2.08. Work on `CCCCNC(=O)CCCCCNS(=O)(=O)c1ccc(OC)cc1` yielded a z-score of 1.14. `CN1CCN(CC(O)COCc2ccc3c(c2)OCO3)CC1` (stereo not drawn) showed a z-score of 0.1. For `O=c1c2ccccc2sc2ccc(Cl)cc12`, the z-score was -0.316. Work on `CCn1c(SCC(=O)N2CCCC2)nnc1-c1ccc(N)cc1` yielded a z-score of 0.183. `CC(/C=N/NC(=O)c1nn(C)c(C)c1Br)=C\c1ccccc1` gave a z-score of -0.0235. In the case of `O=C(c1ccco1)N1CCN(S(=O)(=O)c2ccc(Cl)s2)CC1`, the z-score is reported as -0.0642. `CCOc1ccc(N2C(=O)CC(SC(=NC)Nc3cccc(F)c3)C2=O)cc1` (stereo not drawn) gave a z-score of -0.588. For `COC(=O)c1ccc(C(=O)NC(=S)Nc2nc3c(s2)CCCC3)cc1`, the z-score was 9.51 (active). Work on `CCC(Oc1ccccc1)C(=O)N1CCN(C(=O)C(CC)Oc2ccccc2)CC1` (stereo not drawn) yielded a z-score of -0.159. Compound `Cc1ccsc1/C=N/n1c(-c2ccco2)n[nH]c1=S` has a z-score of 0.377. `Cc1nonc1OCC(C)(COc1nonc1C)NC(=O)c1ccc(Cl)cc1` gave a z-score of -0.0555. Compound `Cc1ccc(C)c(N2CCN(S(=O)(=O)c3c(C)noc3/C=C/N(C)C)CC2)c1` has a z-score of -0.559. `CC(=O)c1ccc(NC(=O)CCn2c(=O)oc3ccccc32)cc1` was tested, and the z-score was -0.318. `COc1cc(C)c(-c2cc(C(=O)O)c(C)o2)cc1C(C)C` gave a z-score of -0.106. In the case of `Cc1c(C2Nc3ccccc3C(=O)N2O)cnn1C` (stereo not drawn), the z-score is reported as 0.189. Work on `COc1ccc(NC2=NC(=S)N(c3ccc(C)cc3)C23CCCCC3)cc1` yielded a z-score of 0.796. For `O=C(NCc1ccccc1)c1cnc2n(c1=O)CCS2`, the z-score was -0.0906. In the case of `COc1cc2c(cc1OC)C(COc1ccc3c(C)cc(=O)oc3c1)N(C(=O)c1ccco1)CC2` (stereo not drawn), the z-score is reported as 0.044. Compound `C=CCOc1cccc(/C=N/NC(=O)CN(c2cc(Cl)ccc2OC)S(=O)(=O)c2ccc(C)c([N+](=O)[O-])c2)c1` has a z-score of -0.0532. Work on `COc1ccc(OC)c(-c2cc(C(=O)Nc3c(C)nn(Cc4ccccc4Cl)c3C)no2)c1` yielded a z-score of -0.834. Compound `O=C(Cn1cc(C(=O)c2cccs2)c2ccccc21)NC1CCCCC1` has a z-score of -2.37. `CCN(CC)CCCNC(=O)c1cc(-c2ccc(Cl)c(Cl)c2)on1` was tested, and the z-score was 5.37 (active). With `Cc1oc(-c2cccc(Cl)c2)nc1CN1CCC(C(=O)NCc2ccco2)CC1` the z-score was -4.86 (active). Compound `Cc1nc2c(-c3ccccc3)c(C)nn2c(C)c1CCC(=O)O` has a z-score of 0.235. For `Cn1ccc(C(=O)N2CCCc3ccccc32)n1`, the z-score was -0.0997. For `Cc1nc(NCCc2ccc(F)cc2)c(C#N)c(C)c1[N+](=O)[O-]`, the z-score was -0.205. `Cc1cccc(N=C2NC(=O)/C(=C/C=C/c3ccco3)S2)c1C` was tested, and the z-score was 3 (active). For `O=C1C2C(c3ccccc3)C=CC(c3ccccc3)C2C(=O)N1CCCO` (stereo not drawn), the z-score was -0.894. In the case of `CCCCC(=O)Nc1ccc(C(=O)NNC(=O)c2cccs2)cc1`, the z-score is reported as -0.305. With `Cc1c(NC(=O)COC(=O)C(c2ccc(Cl)cc2)C(C)C)c(=O)n(-c2ccccc2)n1C` (stereo not drawn) the z-score was -0.457. Compound `COc1ccc(CCN2C(=O)CCC2(C)C(=O)NCc2cccnc2)cc1OC` (stereo not drawn) has a z-score of -0.282. Work on `CCOC(=O)c1cnc2ccc(C)cc2c1Sc1ccc(F)cc1` yielded a z-score of -0.262. `COC(=O)c1cc(OC)c(OC)cc1NC(=O)c1cc(-c2ccccc2)nc2ccccc12` showed a z-score of -0.917. `Cc1ccc(-n2[nH]c(C)c(/C=N/n3c(C)nc4ccccc4c3=O)c2=O)cc1` gave a z-score of 0.177. `CSc1nc(-c2ccccc2)[nH]c(=S)c1C(C)=O` was tested, and the z-score was 7.43 (active). Work on `NC(=O)CSc1nc(O)cc(=O)n1-c1ccccc1` yielded a z-score of 0.418. For `COc1ccccc1C(=O)NCC1CCN(c2ccc(S(=O)(=O)N3CCOCC3)cc2)CC1`, the z-score was -0.35. `Cc1cc(C)c(Cn2cnc(-c3ccc([N+](=O)[O-])cc3)c2)c(C)c1` showed a z-score of -0.0263. `CN(C)c1nc(-c2ccccc2)nnc1C(F)(F)F` showed a z-score of -0.148. In the case of `O=C(NCc1cn(-c2ccccc2)nc1-c1ccccc1)c1cccc([N+](=O)[O-])c1`, the z-score is reported as -0.314. For `O=C(C(Cc1ccccc1)N1C(=O)C2C3C=CC(C3)C2C1=O)N1CCCCC1` (stereo not drawn), the z-score was -0.174.
